This is a sample that favours compounds with a hit; in the whole collection about 14% have one here.
CHX counter – Cycloheximide Counterscreen for Small Molecule Inhibitors of Shiga Toxin | cell reporter, cycloheximide protein synthesis inhibition counterscreen | 12% of 300,000 active | max response, %; in the data active = max response mostly above about 13%, no sharp cut-off; inactive = mostly below about 14%; note: read at 38.3 µM for the half of the compounds with a filed dose
NS1 function inh – qHTS Assay for Inhibitors of Influenza NS1 Protein Function | Potency, µM (top dose mostly 46.1 µM) | 0.4% of 270,000 active; calls by dose curve; note: actives are rising curves; nearly all actives have a fitted effect of over 50% in size
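Read-out: OD600 growth recovery of NS1-expressing budding yeast. Cells grown overnight at 30C in -URA glucose medium, washed, resuspended and diluted 1:100 in 2% galactose assay medium, pH 6.0. Same strain lacking NS1 served as positive control.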
LmPK inh – qHTS Assay for Inhibitors of Leishmania Mexicana Pyruvate Kinase (LmPK); 0.37% of 290,000 active; Potency, µM (titrated, usually from 57.5 µM), hits mostly inhibitors; purified LmPK, Kinase-Glo ATP luminescence, 1 h
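qHTS format; LmPK 0.1 nM; substrates PEP 0.5 mM and ADP 0.1 mM. One-hour room-temperature incubation, then coupled luciferase luminescence; 0.5 nM enzyme wells mark activation.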
Giardia FBPA inh – qHTS Assay for Inhibitors of Fructose-1,6-bisphosphate Aldolase from Giardia Lamblia; A8B2U2; purified Giardia FBPA; Potency, µM (series often up to 59.6 µM), actives largely listed as inhibitors; 0.71% of 290,000 active; AID 2451, 2010; note: nearly all actives have a fitted effect of over 55% in size
Target sequence (A8B2U2 whole entry, looked up): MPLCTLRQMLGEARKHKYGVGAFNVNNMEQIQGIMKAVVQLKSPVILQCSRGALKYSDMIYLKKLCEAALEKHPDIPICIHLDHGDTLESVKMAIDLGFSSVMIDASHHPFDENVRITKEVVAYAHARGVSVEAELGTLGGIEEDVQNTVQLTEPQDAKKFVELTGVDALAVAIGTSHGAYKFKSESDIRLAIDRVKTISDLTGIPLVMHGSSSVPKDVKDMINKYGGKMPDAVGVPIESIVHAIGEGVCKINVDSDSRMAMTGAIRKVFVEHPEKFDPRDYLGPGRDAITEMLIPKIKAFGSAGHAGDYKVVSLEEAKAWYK
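40 nM FBPA preincubated 10 min at RT with compound (up to 57.5 uM final), then substrate plus GAPDH/TPI/NAD/arsenate coupling and diaphorase/resazurin added. Fluorescence read after 20 min at RT, 525/598 nm.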
Shiga toxin inh – A qHTS for Small Molecule Inhibitors of Shiga Toxin | Vero cells, Shiga toxin protein synthesis inhibition reporter | inhibition, % at 38.7 µM | 9.2% of 290,000 active; in the data active = inhibition mostly above about 28%, no sharp cut-off; inactive = mostly below about 43%
A number is an active result; [ ] = dose if it differs, or a comment. Unless noted, calls come from the whole dose curve; as a rule, active = well fitted curve in the direction sought with a large enough effect; inconclusive = small, poorly fitted or top-dose-only effect, or another doubt; inactive = no such curve, though single readings can be large; an effect the other way counts as inactive or inconclusive.

How did Cc1nc2nc(-c3cccs3)cn2nc1C do in these assays?
CHX counter: 31; NS1 function inh: inactive; LmPK inh: 28µM; Giardia FBPA inh: inactive; Shiga toxin inh: inactive

How did CC(NC(=O)COc1ccccc1Cl)c1ccccc1 (centres undefined) do in these assays?
CHX counter: inactive; NS1 function inh: inactive; LmPK inh: inactive; Giardia FBPA inh: inactive; Shiga toxin inh: inactive

What do the screens show for `COc1ccc(-c2nnc(-c3ccc(N(C)C)cc3)o2)cc1`?
CHX counter: inactive; NS1 function inh: inactive; LmPK inh: inactive; Giardia FBPA inh: inactive; Shiga toxin inh: inactive

How did Cc1cc(N2C(=O)C3C4C=CC(C4)C3C2=O)ccc1NC(=O)c1cccs1 (centres undefined) do in these assays?
CHX counter: inactive; NS1 function inh: inactive; LmPK inh: inactive; Giardia FBPA inh: inactive; Shiga toxin inh: inactive

What do the screens show for `CCOC(=O)c1sc2nc(-c3ccccc3)ccc2c1N`?
CHX counter: 92; NS1 function inh: inactive; LmPK inh: inactive; Giardia FBPA inh: inactive; Shiga toxin inh: 67

What do the screens show for `Cc1cc(OCc2cc(C(=O)N(C)C(C)c3ccccn3)no2)cc(C)c1Cl` (centres undefined)?
CHX counter: 41; NS1 function inh: inactive; LmPK inh: inactive; Giardia FBPA inh: inactive; Shiga toxin inh: 102

What do the screens show for `C=CCNc1oc(-c2ccc(OCC)cc2)nc1C#N`?
CHX counter: 15; NS1 function inh: inactive; LmPK inh: inactive; Giardia FBPA inh: inactive; Shiga toxin inh: 63

Results for CCOc1ccc(C(=O)NCCCCNC(=O)c2ccc(OCC)cc2)cc1 ?
CHX counter: inactive; NS1 function inh: inactive; LmPK inh: inactive; Giardia FBPA inh: inactive; Shiga toxin inh: inactive

What do the screens show for `COc1cc(SC)ccc1C(=O)Nc1c(Cl)cncc1Cl`?
CHX counter: inactive; NS1 function inh: inactive; LmPK inh: inactive; Giardia FBPA inh: inactive; Shiga toxin inh: inactive

How did COc1ccc(CCNC(=O)c2cccc(NS(=O)(=O)c3ccccc3F)c2)cc1OC do in these assays?
CHX counter: inactive; NS1 function inh: inactive; LmPK inh: inactive; Giardia FBPA inh: inactive; Shiga toxin inh: inactive

What do the screens show for `O=C(Nc1ccccc1)OCCOc1ccccc1Br`?
CHX counter: 35; NS1 function inh: inactive; LmPK inh: inactive; Giardia FBPA inh: inactive; Shiga toxin inh: 28

What do the screens show for `O=C(OCC(=O)N1CCCC1=O)C1CCN(S(=O)(=O)c2c(Cl)cccc2Cl)CC1`?
CHX counter: inactive; NS1 function inh: inactive; LmPK inh: inactive; Shiga toxin inh: inactive

How did Cc1ccc(N(CC(=O)NC(C)(C)C)C(=O)CCC(=O)Nc2nccs2)c(C)c1 do in these assays?
CHX counter: inactive; NS1 function inh: inactive; LmPK inh: inactive; Giardia FBPA inh: inactive; Shiga toxin inh: inactive

Results for O=C(O)C1CCCN1c1ncnc2c1oc1ccccc12 (centres undefined) ?
CHX counter: 43; NS1 function inh: inactive; LmPK inh: inactive; Giardia FBPA inh: inactive; Shiga toxin inh: 49

How did CN1CCN(S(=O)(=O)c2csc(C(N)=O)c2)CC1 do in these assays?
CHX counter: inactive; NS1 function inh: inactive; LmPK inh: inactive; Shiga toxin inh: inactive

How did CCCC(=O)Nc1ccc2c(c1)nc1n2CCOC1 do in these assays?
CHX counter: inactive; NS1 function inh: inactive; LmPK inh: inactive; Giardia FBPA inh: inactive; Shiga toxin inh: inactive

What do the screens show for `O=C(N/N=C/c1c[nH]c2ccccc12)c1ccn[nH]1`?
CHX counter: 27.9; LmPK inh: inactive; Giardia FBPA inh: inactive; Shiga toxin inh: inactive

Results for CCOc1ccccc1NC(=O)CC1SC(=N)N(c2ccccc2)C1=O (centres undefined) ?
CHX counter: inactive; LmPK inh: inactive; Giardia FBPA inh: inactive; Shiga toxin inh: inactive

What do the screens show for `O=C(Nc1ccc2c(c1)nc1n2CCSC1)c1ccccc1`?
CHX counter: 40; NS1 function inh: inactive; LmPK inh: 16µM; Giardia FBPA inh: inactive; Shiga toxin inh: 43

Results for COc1cc(/C=C(/C(=O)c2cccs2)c2nc3ccccc3[nH]2)ccc1O ?
CHX counter: 66; NS1 function inh: inconclusive; LmPK inh: inactive; Giardia FBPA inh: inactive; Shiga toxin inh: 111

How did Cc1ccc(OCc2nnc(N)s2)cc1C do in these assays?
CHX counter: 20.7; NS1 function inh: inactive; LmPK inh: inactive; Giardia FBPA inh: inactive; Shiga toxin inh: 59.2

How did CCOC(=O)c1sc(N(Cc2ccccc2)C(=O)CSc2nnc(C3CC3)n2N)nc1C do in these assays?
CHX counter: 17; NS1 function inh: inactive; LmPK inh: inactive; Giardia FBPA inh: inactive; Shiga toxin inh: 79

Results for CN(C)Cc1ccccc1-c1cncnc1NCc1ccccc1 ?
Giardia FBPA inh: inactive

What do the screens show for `CCC(CC)NC(=O)c1ccc2nc[nH]c2c1`?
CHX counter: inactive; NS1 function inh: inactive; LmPK inh: inactive; Giardia FBPA inh: inactive; Shiga toxin inh: inactive

What do the screens show for `CC(=O)c1ccc(-c2cccs2)s1`?
CHX counter: 24; LmPK inh: inactive; Giardia FBPA inh: inactive; Shiga toxin inh: 36

How did C=CCn1nnnc1SCC(=O)Nc1ccc(OC)cc1 do in these assays?
CHX counter: 24; NS1 function inh: inactive; LmPK inh: inactive; Shiga toxin inh: inactive

How did O=Cc1sc(Nc2ccccc2)nc1Cl do in these assays?
CHX counter: 18; NS1 function inh: inactive; LmPK inh: inactive; Giardia FBPA inh: inactive; Shiga toxin inh: inactive

Results for Cc1ccc(-c2cc(C(=O)NCc3ccccn3)c3ccccc3n2)cc1 ?
CHX counter: 30; NS1 function inh: inactive; LmPK inh: inactive; Giardia FBPA inh: inactive; Shiga toxin inh: inactive

How did CC(=O)N1CCN(C(=O)c2cc3ccccc3o2)CC1 do in these assays?
CHX counter: inactive; NS1 function inh: inactive; LmPK inh: inactive; Giardia FBPA inh: inactive; Shiga toxin inh: inactive

What do the screens show for `CCOC(=O)C1=C(CSc2nc3c(cc2C#N)CN(C)CC3)OC(N)=C(C#N)C1c1ccccc1` (centres undefined)?
CHX counter: inactive; NS1 function inh: inactive; LmPK inh: inactive; Giardia FBPA inh: inactive; Shiga toxin inh: inactive

How did CC(C)(C)OC(=O)NCCC(=O)N/N=C/c1cccc2cccnc12 do in these assays?
CHX counter: inactive; NS1 function inh: inactive; LmPK inh: inactive; Giardia FBPA inh: inconclusive; Shiga toxin inh: inactive

Results for Oc1ccc(-c2nnc(-c3ccc(O)cc3)nn2)cc1 ?
CHX counter: 26; NS1 function inh: inactive; LmPK inh: inactive; Giardia FBPA inh: inactive; Shiga toxin inh: inactive

How did CN(c1ccc(C(=O)Nc2ccccn2)cc1)S(=O)(=O)c1ccccc1 do in these assays?
CHX counter: 32.0; NS1 function inh: inactive; LmPK inh: inactive; Giardia FBPA inh: inactive; Shiga toxin inh: 90.0

How did O=C(Nc1ccc(S(=O)(=O)Nc2nccs2)cc1)c1ccc(S(=O)(=O)N2CCOCC2)cc1 do in these assays?
CHX counter: inactive; NS1 function inh: inactive; LmPK inh: inactive; Giardia FBPA inh: inactive; Shiga toxin inh: inactive
